Assay results: the supplement of paper PMC10849652
The full data set covers some 7,900 targets. This sample favours those with a hit. About 0.6% of all pairs of compound and target were hits. A number with no mark means an inactive call.

Experiments:
Test in all cases: log2 fold change, soluble protein after heating vs DMSO (PISA); higher = thermal stabilisation; K562 cells, 10 uM, 30 min; active = over 0.2 and 3.5 SD of the protein, either way, in both replicates (recomputed)
saracatinib = compound: CN1CCN(CCOc2cc(OC3CCOCC3)c3c(Nc4c(Cl)ccc5c4OCO5)ncnc3c2)CC1 [saracatinib]
Summary of the method: (§1)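 Aliquots of K562 cells (2×10^6 cells/mL) treated with 10 μM compound for 30 min were heated for 3 min over 48°C-58°C. After pooling and extraction in PBS with 0.5% NP-40 at 4°C, soluble protein from a 21,000xg, 90 min spin was quantified by TMTpro 16plex LC-MS/MS with channel sums equalised. Thermal stability is expressed against control samples, from duplicates, as a log2 fold change.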

sotrastaurin = compound: CN1CCN(c2nc(C3=C(c4c[nH]c5ccccc45)C(=O)NC3=O)c3ccccc3n2)CC1 [sotrastaurin]
Summary of the method: as §1

alvocidib = compound: CN1CC[C@H](c2c(O)cc(O)c3c(=O)cc(-c4ccccc4Cl)oc23)[C@H](O)C1 [alvocidib]
Summary of the method: as §1

Tubastatin A = compound: CN1CCc2c(c3ccccc3n2Cc2ccc(C(=O)NO)cc2)C1 [Tubastatin A]
Summary of the method: as §1

[1] = compound: CNC(=O)C1=CC=CC=C1NC2=NC(=NC=C2Cl)NC3=C(C=C(C=C3)N4CCOCC4)OC
Summary of the method: as §1

defactinib = compound: CNC(=O)c1ccc(Nc2ncc(C(F)(F)F)c(NCc3nccnc3N(C)S(C)(=O)=O)n2)cc1 [defactinib]
Summary of the method: as §1

rucaparib = compound: CNCc1ccc(-c2[nH]c3cc(F)cc4c3c2CCNC4=O)cc1 [rucaparib]
Summary of the method: as §1

[2] = compound: CNc1nc(-c2ccc3c(N)n[nH]c3c2)cc(N2C[C@@H](C(=O)NC3CCCCC3)CC[C@H]2C)n1
Summary of the method: as §1

encorafenib = compound: COC(=O)N[C@@H](C)CNc1nccc(-c2cn(C(C)C)nc2-c2cc(Cl)cc(NS(C)(=O)=O)c2F)n1 [encorafenib]
Summary of the method: as §1

[3] = compound: COC(=O)[C@H](CCSC)NC(=O)C1=C(C=C(C=C1)NC[C@H](CS)N)C2=CC=CC=C2
Summary of the method: as §1

Chain of UniProt Q9BSQ5 (Q9BSQ5 whole entry, looked up): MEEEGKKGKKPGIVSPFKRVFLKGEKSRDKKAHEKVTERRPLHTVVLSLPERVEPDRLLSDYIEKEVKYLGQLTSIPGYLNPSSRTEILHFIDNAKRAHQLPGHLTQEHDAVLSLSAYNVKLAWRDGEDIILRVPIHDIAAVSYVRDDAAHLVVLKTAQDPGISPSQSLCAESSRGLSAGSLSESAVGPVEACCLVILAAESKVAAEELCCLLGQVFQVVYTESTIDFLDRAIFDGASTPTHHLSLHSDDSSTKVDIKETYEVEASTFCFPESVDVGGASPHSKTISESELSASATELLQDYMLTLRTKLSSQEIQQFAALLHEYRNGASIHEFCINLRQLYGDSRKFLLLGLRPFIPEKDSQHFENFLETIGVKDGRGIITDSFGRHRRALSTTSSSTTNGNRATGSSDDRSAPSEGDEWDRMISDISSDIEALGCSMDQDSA
Chain of UniProt Q92828 (Q92828 whole entry, looked up): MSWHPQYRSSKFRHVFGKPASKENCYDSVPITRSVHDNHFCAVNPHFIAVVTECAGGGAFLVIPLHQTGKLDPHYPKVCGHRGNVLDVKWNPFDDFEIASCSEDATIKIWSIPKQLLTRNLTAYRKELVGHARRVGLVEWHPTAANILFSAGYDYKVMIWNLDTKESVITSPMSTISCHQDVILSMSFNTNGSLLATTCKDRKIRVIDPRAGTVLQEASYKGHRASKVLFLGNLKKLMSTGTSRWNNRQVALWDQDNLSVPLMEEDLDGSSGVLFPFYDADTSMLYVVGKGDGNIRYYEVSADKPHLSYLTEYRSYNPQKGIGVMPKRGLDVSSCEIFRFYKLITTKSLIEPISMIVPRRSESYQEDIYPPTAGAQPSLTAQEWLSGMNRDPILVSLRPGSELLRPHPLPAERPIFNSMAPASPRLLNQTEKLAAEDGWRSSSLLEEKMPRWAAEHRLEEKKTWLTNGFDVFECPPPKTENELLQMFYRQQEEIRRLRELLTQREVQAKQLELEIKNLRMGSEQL
Chain of UniProt Q9BT78 (Q9BT78 whole entry, looked up): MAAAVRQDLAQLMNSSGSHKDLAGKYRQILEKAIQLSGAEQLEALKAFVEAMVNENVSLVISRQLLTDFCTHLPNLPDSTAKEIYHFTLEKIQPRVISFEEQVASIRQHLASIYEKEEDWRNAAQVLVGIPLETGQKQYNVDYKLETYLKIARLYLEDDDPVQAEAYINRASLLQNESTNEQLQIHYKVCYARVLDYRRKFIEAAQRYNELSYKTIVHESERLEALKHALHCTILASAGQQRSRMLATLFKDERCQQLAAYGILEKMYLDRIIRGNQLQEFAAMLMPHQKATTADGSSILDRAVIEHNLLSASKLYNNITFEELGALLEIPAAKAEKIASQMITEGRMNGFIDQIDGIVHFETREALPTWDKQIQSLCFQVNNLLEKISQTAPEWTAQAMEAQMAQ
Chain of UniProt P48509 (P48509 whole entry, looked up): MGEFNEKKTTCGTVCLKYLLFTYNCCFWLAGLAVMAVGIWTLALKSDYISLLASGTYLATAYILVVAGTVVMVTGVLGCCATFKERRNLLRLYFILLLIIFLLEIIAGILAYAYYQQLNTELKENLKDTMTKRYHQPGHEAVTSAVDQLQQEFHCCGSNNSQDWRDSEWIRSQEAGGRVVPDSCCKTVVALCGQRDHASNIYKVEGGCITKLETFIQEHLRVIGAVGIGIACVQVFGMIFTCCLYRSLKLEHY
Chain of UniProt O60563 (O60563 whole entry, looked up): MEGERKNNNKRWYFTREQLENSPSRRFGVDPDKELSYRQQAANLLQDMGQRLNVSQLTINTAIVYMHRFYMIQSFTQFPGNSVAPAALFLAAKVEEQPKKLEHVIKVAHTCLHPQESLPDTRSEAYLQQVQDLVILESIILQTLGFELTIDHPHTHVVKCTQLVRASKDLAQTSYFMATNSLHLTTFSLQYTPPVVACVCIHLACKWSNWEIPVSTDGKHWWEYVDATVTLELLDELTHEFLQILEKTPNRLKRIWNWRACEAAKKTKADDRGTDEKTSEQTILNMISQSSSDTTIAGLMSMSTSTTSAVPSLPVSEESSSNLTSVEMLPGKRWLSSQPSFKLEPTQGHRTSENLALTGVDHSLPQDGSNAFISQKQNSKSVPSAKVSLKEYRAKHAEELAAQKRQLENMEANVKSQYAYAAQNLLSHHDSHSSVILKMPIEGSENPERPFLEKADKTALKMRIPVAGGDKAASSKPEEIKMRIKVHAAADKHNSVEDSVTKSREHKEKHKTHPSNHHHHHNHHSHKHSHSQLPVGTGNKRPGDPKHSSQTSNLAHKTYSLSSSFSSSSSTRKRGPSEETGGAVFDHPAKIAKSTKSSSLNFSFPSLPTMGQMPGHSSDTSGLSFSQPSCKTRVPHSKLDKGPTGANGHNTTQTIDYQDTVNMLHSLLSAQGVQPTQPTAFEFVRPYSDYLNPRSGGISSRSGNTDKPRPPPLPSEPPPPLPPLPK
Chain of UniProt P67870 (P67870 whole entry, looked up): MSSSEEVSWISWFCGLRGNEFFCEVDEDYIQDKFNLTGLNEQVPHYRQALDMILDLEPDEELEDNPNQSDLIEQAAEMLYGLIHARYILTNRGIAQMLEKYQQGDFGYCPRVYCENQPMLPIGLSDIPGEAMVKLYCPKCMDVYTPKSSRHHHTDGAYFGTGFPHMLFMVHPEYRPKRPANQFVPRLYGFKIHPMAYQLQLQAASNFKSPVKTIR
Chain of UniProt Q9H444 (Q9H444 whole entry, looked up): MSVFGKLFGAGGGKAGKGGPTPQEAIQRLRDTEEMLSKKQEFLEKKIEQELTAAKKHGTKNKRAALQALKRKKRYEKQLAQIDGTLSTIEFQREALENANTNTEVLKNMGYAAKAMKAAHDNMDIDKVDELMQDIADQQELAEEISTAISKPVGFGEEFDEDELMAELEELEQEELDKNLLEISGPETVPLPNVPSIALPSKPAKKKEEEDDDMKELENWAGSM
Chain of UniProt P0C0L4 (P0C0L4 whole entry, looked up): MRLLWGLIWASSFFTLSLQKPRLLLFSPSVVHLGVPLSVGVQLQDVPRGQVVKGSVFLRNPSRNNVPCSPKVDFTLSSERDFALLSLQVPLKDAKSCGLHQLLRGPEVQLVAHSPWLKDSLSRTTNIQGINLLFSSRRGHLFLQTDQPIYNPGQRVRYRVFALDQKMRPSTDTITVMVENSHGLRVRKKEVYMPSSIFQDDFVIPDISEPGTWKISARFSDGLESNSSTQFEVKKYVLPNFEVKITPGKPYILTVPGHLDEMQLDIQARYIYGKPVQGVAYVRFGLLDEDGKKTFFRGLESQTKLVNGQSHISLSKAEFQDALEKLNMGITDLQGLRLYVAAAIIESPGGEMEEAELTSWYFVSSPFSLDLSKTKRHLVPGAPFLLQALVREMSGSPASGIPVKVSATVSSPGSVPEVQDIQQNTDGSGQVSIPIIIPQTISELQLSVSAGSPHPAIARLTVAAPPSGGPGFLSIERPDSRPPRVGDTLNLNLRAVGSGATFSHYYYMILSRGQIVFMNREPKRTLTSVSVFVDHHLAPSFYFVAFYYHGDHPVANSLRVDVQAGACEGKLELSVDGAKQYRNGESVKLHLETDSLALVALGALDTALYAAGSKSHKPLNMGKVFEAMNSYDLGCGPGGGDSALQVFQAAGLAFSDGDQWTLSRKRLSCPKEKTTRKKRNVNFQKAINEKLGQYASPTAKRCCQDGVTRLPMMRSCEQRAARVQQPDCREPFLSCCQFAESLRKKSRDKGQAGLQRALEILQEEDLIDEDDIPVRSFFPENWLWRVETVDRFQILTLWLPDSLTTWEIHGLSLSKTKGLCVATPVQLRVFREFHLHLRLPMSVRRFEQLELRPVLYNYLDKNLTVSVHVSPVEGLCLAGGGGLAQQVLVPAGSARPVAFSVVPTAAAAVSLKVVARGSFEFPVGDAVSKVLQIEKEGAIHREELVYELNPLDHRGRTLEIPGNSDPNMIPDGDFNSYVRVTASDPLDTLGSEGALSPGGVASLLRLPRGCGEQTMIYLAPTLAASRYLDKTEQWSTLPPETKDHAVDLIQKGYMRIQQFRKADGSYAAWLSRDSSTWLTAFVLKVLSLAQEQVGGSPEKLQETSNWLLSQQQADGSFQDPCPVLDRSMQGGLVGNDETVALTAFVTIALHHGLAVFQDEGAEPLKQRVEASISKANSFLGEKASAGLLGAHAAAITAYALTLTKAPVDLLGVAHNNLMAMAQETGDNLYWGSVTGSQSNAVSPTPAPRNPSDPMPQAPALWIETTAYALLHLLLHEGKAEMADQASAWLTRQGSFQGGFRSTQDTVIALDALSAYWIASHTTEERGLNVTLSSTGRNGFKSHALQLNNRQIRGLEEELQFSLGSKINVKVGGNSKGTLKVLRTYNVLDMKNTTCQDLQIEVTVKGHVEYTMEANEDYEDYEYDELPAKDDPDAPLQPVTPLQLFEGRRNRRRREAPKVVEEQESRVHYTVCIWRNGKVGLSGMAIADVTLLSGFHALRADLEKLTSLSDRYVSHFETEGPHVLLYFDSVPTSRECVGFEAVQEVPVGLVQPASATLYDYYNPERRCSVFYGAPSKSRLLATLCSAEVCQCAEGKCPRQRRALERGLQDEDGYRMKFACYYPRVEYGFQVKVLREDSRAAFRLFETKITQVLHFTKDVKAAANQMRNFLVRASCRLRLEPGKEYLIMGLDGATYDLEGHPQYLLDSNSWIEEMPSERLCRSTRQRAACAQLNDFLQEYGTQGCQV
Chain of UniProt P09497 (P09497 whole entry, looked up): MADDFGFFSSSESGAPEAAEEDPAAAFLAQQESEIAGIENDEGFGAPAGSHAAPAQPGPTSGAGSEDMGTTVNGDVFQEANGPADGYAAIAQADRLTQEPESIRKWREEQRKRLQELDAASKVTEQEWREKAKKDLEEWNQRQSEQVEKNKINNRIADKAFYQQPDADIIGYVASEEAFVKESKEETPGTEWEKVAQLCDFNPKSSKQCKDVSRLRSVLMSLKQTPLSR
Chain of UniProt Q5RI15 (Q5RI15 whole entry, looked up): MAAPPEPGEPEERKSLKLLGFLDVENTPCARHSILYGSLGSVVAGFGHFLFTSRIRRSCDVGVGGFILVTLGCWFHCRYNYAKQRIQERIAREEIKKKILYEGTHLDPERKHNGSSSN
Chain of UniProt P61024 (P61024 whole entry, looked up): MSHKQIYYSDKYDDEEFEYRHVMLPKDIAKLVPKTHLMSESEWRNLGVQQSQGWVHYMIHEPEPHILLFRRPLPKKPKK

Row | Target | log2 fold change (saracatinib) | log2 fold change (sotrastaurin) | log2 fold change (alvocidib) | log2 fold change (Tubastatin A) | log2 fold change [1] | log2 fold change (defactinib) | log2 fold change (rucaparib) | log2 fold change [2] | log2 fold change (encorafenib) | log2 fold change [3]
1 | CELF2 isoform 3 (UniProt O95319) | -0.011 | 0.076 | 0.036 | -0.102 | -0.034 | 0.098 | 0.125 | -0.099 | -0.041 | -0.032
2 | CAMSAP1 isoform 3 (UniProt Q5T5Y3) | -0.084 | -0.175 | -0.027 | 0.071 | -0.191 | 0.051 | 0.048 | -0.071 | 0.065 | 0.017
3 | CLCN3 (UniProt P51790) | 0 | 0.021 | -0.048 | -0.14 | 0.019 | 0.004 | -0.055 | -0.057 | 0.021 | -0.06
4 | C4A (UniProt P0C0L4) | 0.108 | 0.268 | 0.052 | -0.039 | -0.021 | 0.072 | -0.075 | -0.188 | -0.047 | -0.039
5 | CCM2 isoform 2 (UniProt Q9BSQ5) | -0.01 | 0.056 | -0.022 | 0.073 | -0.061 | -0.107 | 0.03 | 0.087 | 0.118 | -0.033
6 | CHMP4B (UniProt Q9H444) | 0.021 | -0.061 | 0.017 | -0.024 | -0.026 | -0.017 | 0.02 | -0.019 | -0.055 | 0.054
7 | COA6 isoform 2 (UniProt Q5JTJ3) | 0.175 | 0.063 | 0.012 | 0.07 | 0.354 | -0.022 | -0.068 | 0.138 | -0.055 | 0.072
8 | CLINT1 isoform 3 (UniProt Q14677) | 0.083 | 0.041 | 0.061 | -0.036 | 0.185 | 0.035 | 0.109 | -0.06 | -0.059 | 0.012
9 | CDK9 isoform 2 (UniProt P50750) | -0.028 | -0.018 | 0.405 (active) | 0.01 | -0.07 | 0.03 | 0.084 | 0.036 | 0.079 | -0.091
10 | CDC26 (UniProt Q8NHZ8) | 0.032 | -0.022 | 0.026 | 0 | -0.032 | -0.11 | 0.112 | -0.013 | -0.051 | -0.234
11 | CCAR1 (UniProt Q8IX12) | -0.038 | -0.027 | -0.17 | -0.001 | -0.039 | -0.021 | 0.026 | 0.086 | -0.005 | -0.033
12 | CNN2 (UniProt Q99439) | 0.004 | -0.161 | -0.024 | 0 | -0.003 | -0.087 | -0.008 | -0.077 | 0.023 | 0
13 | CPSF3 (UniProt Q9UKF6) | 0.009 | -0.086 | -0.052 | 0.04 | 0.07 | -0.098 | -0.011 | -0.049 | 0.03 | -0.009
14 | CDK6 (UniProt Q00534) | 0.002 | -0.005 | 0.01 | 0.022 | 0.016 | -0.029 | 0.065 | -0.02 | 0.011 | 0.004
15 | CD151 (UniProt P48509) | 0.045 | 0.116 | -0.049 | -0.012 | 0.092 | -0.065 | -0.097 | 0.03 | 0.031 | 0.001
16 | CDK5 (UniProt Q00535) | -0.008 | 0.094 | 0.142 | -0.013 | 0.029 | 0.143 | 0.05 | 0.006 | 0.049 | -0.042
17 | CSNK2B (UniProt P67870) | 0.074 | 0.036 | -0.035 | 0.021 | 0.246 | -0.09 | -0.116 | -0.031 | 0.024 | 0.038
18 | CLTB (UniProt P09497) | 0.064 | 0.017 | 0.078 | -0.019 | -0.034 | 0.063 | -0.039 | -0.009 | -0.014 | 0.031
19 | COX20 isoform 2 (UniProt Q5RI15) | 0.005 | 0.008 | -0.025 | -0.062 | -0.028 | -0.017 | 0.044 | -0.025 | -0.108 | 0.009
20 | COPS4 (UniProt Q9BT78) | 0.028 | 0.008 | -0.071 | -0.011 | -0.005 | -0.015 | 0.004 | -0.006 | -0.001 | -0.007
21 | CTBS (UniProt Q01459) | 0.081 | -0.245 | 0.029 | 0.038 | 0.023 | -0.082 | 0.055 | -0.132 | -0.093 | -0.038
22 | CDK13 (UniProt Q14004) | -0.133 | -0.121 | -0.061 | 0.042 | -0.071 | -0.01 | 0.06 | -0.129 | 0.104 | 0.036
23 | CORO2A (UniProt Q92828) | 0.016 | 0.015 | -0.021 | -0.055 | 0.053 | -0.015 | -0.266 | -0.097 | 0.21 | -0.028
24 | CCNT1 (UniProt O60563) | -0.005 | -0.173 | -0.221 | 0.075 | -0.086 | -0.213 | 0.044 | 0.043 | 0.163 | 0.002
25 | CKS1B (UniProt P61024) | 0.06 | 0.059 | -0.067 | -0.045 | -0.01 | -0.054 | -0.047 | -0.057 | 0.01 | -0.1
26 | CIR1 (UniProt Q86X95) | -0.02 | -0.039 | 0.256 | 0.078 | -0.061 | 0.418 | 0.102 | 0.057 | 0.04 | 0.207
27 | COX5A (UniProt P20674) | -0.063 | 0.025 | -0.063 | -0.015 | 0.043 | -0.016 | 0.011 | 0.007 | -0.036 | 0.11
28 | CCDC9 (UniProt Q9Y3X0) | 0.023 | 0.077 | 0.192 | -0.046 | -0.038 | 0.148 | 0.116 | -0.031 | -0.021 | 0.004
29 | CPSF6 isoform 2 (UniProt Q16630) | -0.014 | 0.031 | -0.128 | 0.015 | -0.217 | -0.009 | 0.016 | 0.008 | -0.043 | 0.007
30 | CHAMP1 (UniProt Q96JM3) | 0.103 | -0.007 | -0.139 | -0.036 | -0.064 | -0.104 | 0.053 | -0.001 | 0.048 | 0.049
